Assay results taken from PubChem BioAssay (NCATS).
Inconclusive results are not listed. Activity calls are given as the source filed them. Calls come from the whole dose curve; as a rule, active = well fitted curve in the direction sought with a large enough effect; inconclusive = small, poorly fitted or top-dose-only effect, or another doubt; inactive = no such curve, though single readings can be large; an effect the other way counts as inactive or inconclusive.

How the values were obtained:
[1] = NS1 protein of Zika virus - qHTS assay to identify small molecule inhibitors in human HEK 293 cells (AID 1347053); note: nearly all actives have a fitted effect of over 55% in size; note: potency is the fitted concentration of half-maximal effect
Outline: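 In this cell-based screen, HEK 293 cultures received compound for one hour before Zika MR766 at MOI = 0.5. NS1 was quantified 24 hours later by TR-FRET, normalized to virus-free wells and infected wells.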

[2] = qHTS of pediatric cancer cell lines to identify multiple opportunities for drug repurposing: Primary screen for TC32 cells (AID 1347089); note: nearly all actives have a fitted effect of over 60% in size; note: potency is the fitted concentration of half-maximal effect
Outline: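 Measured quantity: luminescence from CellTiter-Glo, reflecting metabolically active TC32 cells following 48 h of compound. Curves came straight from multi-point titrations, with 8 or 11 points in primary and 11 in confirmatory screening.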

[3] = qHTS of pediatric cancer cell lines to identify multiple opportunities for drug repurposing: Primary screen for DAOY cells (AID 1347090); note: nearly all actives have a fitted effect of over 55% in size; note: potency is the fitted concentration of half-maximal effect
Outline: (§1)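 Viability measured as metabolically active cells via CellTiter-Glo luminescence following 48 hours of compound exposure, 11-point dilutions in confirmatory testing. 500-1,000 cells/well plated 5 hours before dosing; controls were DMSO and 2.3 µM bortezomib.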

[4] = qHTS of pediatric cancer cell lines to identify multiple opportunities for drug repurposing: Primary screen for SJ-GBM2 cells (AID 1347091); note: potency is the fitted concentration of half-maximal effect
Outline: as §1

[5] = qHTS of pediatric cancer cell lines to identify multiple opportunities for drug repurposing: Primary screen for A673 cells (AID 1347092); note: nearly all actives have a fitted effect of over 45% in size; note: potency is the fitted concentration of half-maximal effect
Outline: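 Cells are plated, rested 5 h, dosed by pintool, incubated 48 h, then lysed with CellTiter-Glo and read by luminescence. DMSO is the neutral control; bortezomib at 2.3 uM final is the positive control.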

[6] = qHTS of pediatric cancer cell lines to identify multiple opportunities for drug repurposing: Primary screen for SK-N-MC cells (AID 1347093); note: potency is the fitted concentration of half-maximal effect
Outline: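 Metabolically active cells were quantified by ATP-dependent luminescence (CellTiter-Glo, 15 min at room temperature) following 48 h treatment. Cells had been plated at 500-1,000 per well and settled for 5 h beforehand.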

[7] = qHTS of pediatric cancer cell lines to identify multiple opportunities for drug repurposing: Primary screen for BT-37 cells (AID 1347094); note: potency is the fitted concentration of half-maximal effect
Outline: (§2)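 500-1,000 cells/well; 5 h pre-incubation 37 °C/5% CO2; compound pinned; 48 h; CellTiter-Glo, 15 min RT; luminescence. MIPE 11-pt from 0.78 nM, NPC 8-pt from 0.59 nM final. Bortezomib 2.3 µM final as positive control.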

[8] = qHTS of pediatric cancer cell lines to identify multiple opportunities for drug repurposing: Primary screen for NB-EBc1 cells (AID 1347095); note: potency is the fitted concentration of half-maximal effect
Outline: as §2

[9] = qHTS of pediatric cancer cell lines to identify multiple opportunities for drug repurposing: Primary screen for Saos-2 cells (AID 1347097); note: nearly all actives have a fitted effect of over 40% in size; note: potency is the fitted concentration of half-maximal effect
Outline: as §2

[10] = qHTS of pediatric cancer cell lines to identify multiple opportunities for drug repurposing: Primary screen for NB1643 cells (AID 1347099); note: nearly all actives have a fitted effect of over 50% in size; note: potency is the fitted concentration of half-maximal effect
Outline: as §2

[11] = qHTS of pediatric cancer cell lines to identify multiple opportunities for drug repurposing: Primary screen for BT-12 cells (AID 1347101); note: nearly all actives have a fitted effect of over 25% in size; note: potency is the fitted concentration of half-maximal effect
Outline: (§3)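 Cells (500-1,000/well) rested 5 h, then received compounds for 48 h; metabolically active cells were measured by CellTiter-Glo luminescence. Final concentrations spanned up to 46 µM (MIPE, 11-point) or 0.59 nM-46 µM (NPC, 8-point) in primary screens, 11-point in follow-ups.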

[12] = qHTS of pediatric cancer cell lines to identify multiple opportunities for drug repurposing: Primary screen for U-2 OS cells (AID 1347096); note: nearly all actives have a fitted effect of over 50% in size
Outline: (§4)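 Viability after 48 h compound treatment at 37C, 500-1,000 cells/well, read as ATP luminescence with CellTiter-Glo. Primary screens used 11-point (MIPE, 0.78 nM-46 µM) or 8-point (NPC, 0.59 nM-46 µM) final concentrations; follow-up screens used 11-point dilutions.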

[13] = qHTS of pediatric cancer cell lines to identify multiple opportunities for drug repurposing: Primary screen for SK-N-SH cells (AID 1347098); note: nearly all actives have a fitted effect of over 65% in size; note: potency is the fitted concentration of half-maximal effect
Outline: as §3

[14] = qHTS of pediatric cancer cell lines to identify multiple opportunities for drug repurposing: Primary screen for LAN-5 cells (AID 1347100); note: potency is the fitted concentration of half-maximal effect
Outline: as §4

Measured: Potency

Cc1ccc(-c2ncc(Cl)cc2-c2ccc(S(C)(=O)=O)cc2)cn1
not listed: [12] | [13] | [14]
inactive: all other assays above

CCCCCCCCOc1ccc(C(=O)c2ccccc2)c(O)c1
not listed: [5] | [13] | [14]
inactive: all other assays above

Cc1c[nH]c2ccccc12
not listed: [6] | [8]
inactive: all other assays above

O=C1C(=O)c2ccccc2C(O)=C1C1CCC(c2ccc(Cl)cc2)CC1 (stereo unspecified)
not listed: [8] | [9] | [11]
inactive: all other assays above

Oc1c(Cl)cc(Cl)c(Cl)c1Cc1c(O)c(Cl)cc(Cl)c1Cl
inactive: [1]
active: [2] 7.45 µM | [3] 8.41 µM | [4] 4.22 µM | [5] 21.1 µM | [7] 9.78 µM | [8] 4.73 µM | [9] 5.96 µM | [10] 5.96 µM | [14] 4.22 µM | [11] 13.8 µM

Cn1c(=O)c2[nH]c(Br)nc2n(C)c1=O
not listed: [6]
inactive: all other assays above

C=C[C@H]1CN2CC[C@H]1C[C@H]2[C@H](O)c1ccnc2ccc(OC)cc12
not listed: [12] | [13]
inactive: all other assays above

CCCCC(CC)COC(=O)c1ccc(N(C)C)cc1 (stereo unspecified)
not listed: [5] | [14]
inactive: all other assays above

CC(C)(Cc1c[nH]c2ccccc12)NCC(O)COc1ccccc1C#N (stereo unspecified)
not listed: [5] | [11] | [13]
inactive: all other assays above

c1ccc(CC2=NCCN2)cc1
not listed: [6] | [14]
inactive: all other assays above

Nc1nc(N)c(-c2ccccc2)s1
not listed: [12] | [14]
inactive: all other assays above

N#CCC(=O)NN
not listed: [5]
inactive: all other assays above

NC1CCN(c2nc3c(cc2F)c(=O)c(C(=O)O)cn3-c2ccc(F)cc2F)C1 (stereo unspecified)
not listed: [5] | [11] | [14]
inactive: all other assays above

O=C(O)C1(C(=O)O)CCC1.[NH2-].[NH2-].[Pt+2]
not listed: [5] | [11]
inactive: all other assays above

CN(C)CCC[C@@]1(c2ccc(F)cc2)OCc2cc(C#N)ccc21
not listed: [6] | [13]
inactive: all other assays above

CC(=O)Oc1ccc(C)cc1
not listed: [5] | [11]
inactive: all other assays above

CCCCN=C(N)N=C(N)N
not listed: [5] | [11]
inactive: all other assays above

C[N+]1(CC2COC(c3ccccc3)(C3CCCCC3)O2)CCCCC1 (stereo unspecified)
not listed: [6] | [7] | [11] | [14]
inactive: all other assays above

CC(C)Cc1ccc(CC(=O)O)cc1
not listed: [12] | [13]
inactive: all other assays above

Cc1cccc(C)c1NC(=O)CN1CCCCCC1
not listed: [5] | [11] | [13]
inactive: all other assays above

CC(C)(C)NC[C@H](O)COc1cccc2c1CCCC2=O
not listed: [5] | [13]
inactive: all other assays above

O=C1OC(CN2CCOCC2)CN1/N=C/c1ccc([N+](=O)[O-])o1 (stereo unspecified)
not listed: [5] | [11] | [14]
inactive: all other assays above

COc1ccc(S(=O)(=O)N2c3ccc(Cl)cc3[C@@](O)(c3ccccc3Cl)[C@H]2C(=O)N2CCC[C@@H]2C(N)=O)cc1OC
not listed: [6] | [13]
inactive: all other assays above

COC(=O)C(c1ccccc1Cl)N1CCc2sccc2C1 (stereo unspecified)
not listed: [5] | [13] | [14]
inactive: all other assays above

O=C(O)CCC(=O)Nc1ccc(S(=O)(=O)Nc2nccs2)cc1
not listed: [6]
inactive: all other assays above

CC(=O)O[C@]1(C(C)=O)CC[C@H]2[C@@H]3C=C(C)C4=CC(=O)CC[C@]4(C)[C@H]3CC[C@@]21C
not listed: [12] | [13]
inactive: all other assays above

CCOC(=O)[C@H](CCc1ccccc1)N[C@@H](C)C(=O)N1[C@H](C(=O)O)C[C@@H]2CCC[C@@H]21
not listed: [6] | [11]
inactive: all other assays above

CC(=O)OCC1=C(C(=O)O)N2C(=O)[C@@H](NC(=O)CSc3ccncc3)[C@H]2SC1
not listed: [6] | [12]
inactive: all other assays above

C#C[C@]1(O)CC[C@H]2[C@@H]3[C@H](C)CC4=C(CCC(=O)C4)[C@H]3CC[C@@]21C
not listed: [6] | [11]
inactive: all other assays above

CCNC(=O)/C=C/c1cccc(Br)c1
not listed: [9] | [12]
inactive: all other assays above

COc1cc(N)c(Cl)cc1C(=O)NC1CCN(Cc2ccccc2)CC1
not listed: [5] | [11] | [13]
inactive: all other assays above

C=C1c2cccc(O)c2C(O)=C2C(=O)[C@]3(O)C(O)=C(C(N)=O)C(=O)[C@@H](N(C)C)[C@@H]3[C@@H](O)[C@H]12
not listed: [5] | [11] | [13]
inactive: all other assays above

CN1CCN(C2=Nc3cc(F)ccc3Cc3ccccc32)CC1
inactive: [1] | [2] | [3] | [4] | [5] | [8]

CN1CCC(OC(c2ccccc2)c2ccccc2)CC1
not listed: [5] | [11]
inactive: all other assays above

CCOC(=O)C(C#N)=C(c1ccccc1)c1ccccc1
not listed: [12] | [13]
inactive: all other assays above

CCCCNC(=O)NS(=O)(=O)c1ccc(N)cc1
not listed: [4]
inactive: all other assays above

CNCCc1ccccn1
not listed: [4] | [9]
inactive: all other assays above

Cc1cc(CC(=O)O)c(C)n1-c1ccc(Cl)cc1
not listed: [5] | [6] | [14]
inactive: all other assays above

COc1cc(O)c(C(=O)c2ccccc2)cc1S(=O)(=O)O
not listed: [4]
inactive: all other assays above

NC(=O)C1(N2CCCCC2)CCN(CCCC(=O)c2ccc(F)cc2)CC1
not listed: [4] | [13] | [14]
inactive: all other assays above

CC(O)Cn1cnc2c1c(=O)n(C)c(=O)n2C (stereo unspecified)
not listed: [5] | [12] | [14]
inactive: all other assays above

CCN1/C(=C/C=C/c2sc3ccccc3[n+]2CC)Sc2ccccc21
active: [1] 3.55 µM | [2] 1.29 µM | [3] 1.16 µM | [5] 0.58 µM | [6] 1.3 µM | [7] 1.35 µM | [9] 0.92 µM | [13] 1.89 µM | [10] 2.91 µM

CN(C)CCN1C(=O)c2ccccc2N(C)c2ccccc21
not listed: [4] | [5]
inactive: all other assays above
